{
  "source": "PubChem BioAssay",
  "note": "Measured potencies and affinities stand elsewhere. Results filed as inconclusive are left out. Activity calls are given as the source filed them. No rule for the calls is given here.",
  "data": [
    {"assay": "general cell-killing toxicity readout – plate reader, dry powder samples, cytotoxicity control for PAX8 inhibitor project, dose response (AID 743021)", "conditions": "cell line, non-specific cytotoxicity counter-screen; series mostly up to 35 µM", "values": [
      {"smiles": "C[C@@H]1CCCCO[C@H](CN(C)C(=O)Cc2ccccc2)[C@@H](C)CN([C@@H](C)CO)C(=O)c2cc(NC(=O)Nc3ccc(C(F)(F)F)cc3)ccc2O1", "outcome": "inactive"},
      {"smiles": "Cc1ccc(S(=O)(=O)Nc2ccc3c(c2)C(=O)N([C@@H](C)CO)C[C@@H](C)[C@H](CN(C)Cc2ccc(C(F)(F)F)cc2)OCCCC[C@H](C)O3)cc1", "outcome": "inactive"},
      {"smiles": "O=C(Nc1ccc(F)cc1)N1CCCCN2[C@@H](CO)[C@@H](c3ccc(C#Cc4ccccc4)cc3)[C@@H]2C1", "outcome": "inactive"},
      {"smiles": "C[C@@H]1CN([C@H](C)CO)C(=O)c2cc(NC(=O)Nc3ccc(C(F)(F)F)cc3)ccc2O[C@@H](C)CCCCO[C@@H]1CN(C)C(=O)c1ccccc1", "outcome": "inactive"},
      {"smiles": "C[C@H]1CCCCO[C@H](CN(C)C(=O)C2CCCCC2)[C@@H](C)CN([C@@H](C)CO)C(=O)c2cc(NC(=O)Nc3ccc(F)cc3)ccc2O1", "outcome": "inactive"},
      {"smiles": "O=c1ccc2ccccc2c2ccccc12", "outcome": "inactive"},
      {"smiles": "COc1ccc(S(=O)(=O)Nc2ccc3c(c2)C(=O)N([C@H](C)CO)C[C@H](C)[C@H](CN(C)Cc2ccc(C(F)(F)F)cc2)OCCCC[C@H](C)O3)cc1", "outcome": "inactive"},
      {"smiles": "COc1cc(/C=C2\\SC(=S)N(CCC(=O)N3CCCCC3)C2=O)cc(OC)c1OC", "outcome": "inactive"},
      {"smiles": "C[C@@H]1CN([C@H](C)CO)C(=O)c2cc(NC(=O)NC3CCCCC3)ccc2O[C@@H](C)CCCCO[C@H]1CN(C)Cc1ccc(C(F)(F)F)cc1", "outcome": "inactive"},
      {"smiles": "Cc1ccc(-c2csc(NC3OC(=O)c4ccccc43)n2)cc1", "note": "(stereo not drawn)", "outcome": "inactive"},
      {"smiles": "Cc1nc(SCC(=O)Nc2nc3ccccc3s2)c(C#N)c(C)c1C", "outcome": "inactive"},
      {"smiles": "CN1c2ccc(-c3ccccc3)cc2[C@H]2[C@H](CCN2C(=O)NC2CCCCC2)[C@@H]1CO", "outcome": "inactive"},
      {"smiles": "Cc1noc(C)c1S(=O)(=O)Nc1ccc2c(c1)C(=O)N([C@H](C)CO)C[C@H](C)[C@@H](CN(C)C(=O)Nc1ccc(C(F)(F)F)cc1)OCCCC[C@H](C)O2", "outcome": "inactive"},
      {"smiles": "Cc1ccc(S(=O)(=O)N(C)C[C@@H]2Oc3cc(C#Cc4ccncc4)ccc3S(=O)(=O)N([C@H](C)CO)C[C@H]2C)cc1", "outcome": "inactive"},
      {"smiles": "Cc1ccc2cccc(NS(=O)(=O)c3ccccc3)c2n1", "outcome": "inactive"},
      {"smiles": "O=C1/C(=C/c2ccccc2F)SC(=S)N1CC(=O)N1CCCCC1c1cccnc1", "note": "(stereo not drawn)", "outcome": "inactive"},
      {"smiles": "O=C(/C=C/c1ccccc1)Nc1cccc(C(=O)O)c1", "outcome": "inactive"},
      {"smiles": "O=C(NCCc1ccccc1)c1ccc2c(c1)OCCCO2", "outcome": "inactive"},
      {"smiles": "Cc1ccccc1S(=O)(=O)N1CC[C@@H]2[C@H](CO)Nc3ccc(-c4cccc(F)c4)cc3[C@@H]21", "outcome": "inactive"},
      {"smiles": "C[C@H](CO)N1C[C@H](C)[C@@H](CN(C)C(=O)C2CCCCC2)OCCCC[C@H](C)Oc2ccc(NS(=O)(=O)c3ccc(Cl)cc3)cc2C1=O", "outcome": "inactive"},
      {"smiles": "Cc1cc(C)c2sc(NNC(=O)c3ccc(S(=O)(=O)N4CCc5ccccc5C4)cc3)nc2c1", "outcome": "inactive"},
      {"smiles": "CN(C)CCN(C(=O)/C=C/c1cccs1)c1nc2c(F)cc(F)cc2s1", "outcome": "inactive"},
      {"smiles": "C[C@H](CO)N1C[C@H](C)[C@@H](CN(C)Cc2ccc(Cl)c(Cl)c2)Oc2ccc(NS(=O)(=O)c3ccccc3)cc2CC1=O", "outcome": "inactive"},
      {"smiles": "CCCC(=O)N1CCN(c2ccc(NC(=O)c3ccc([N+](=O)[O-])o3)cc2)CC1", "outcome": "inactive"},
      {"smiles": "Cc1ccc(S(=O)(=O)Nc2ccc3c(c2)nc(CCN2CCCC2)n3C)cc1", "outcome": "inactive"},
      {"smiles": "C[C@@H]1CN([C@H](C)CO)C(=O)c2cc(NC(=O)Nc3ccccc3)ccc2O[C@@H](C)CCCCO[C@@H]1CN(C)Cc1ccc(C(F)(F)F)cc1", "outcome": "inactive"},
      {"smiles": "COc1cc(-c2c(-c3cc(OC)c(OC)c(OC)c3)noc2C)ccc1F", "outcome": "inactive"},
      {"smiles": "C[C@H]1O[C@@H](O[C@H]2[C@@H](O)C[C@H](O[C@H]3[C@@H](O)C[C@H](O[C@H]4CC[C@@]5(C)[C@H](CC[C@@H]6[C@@H]5C[C@@H](O)[C@]5(C)[C@@H](C7=CC(=O)OC7)CC[C@]65O)C4)O[C@@H]3C)O[C@@H]2C)C[C@H](O)[C@@H]1O", "outcome": "inactive"},
      {"smiles": "Cc1ccc(S(=O)(=O)N(C)C[C@@H]2Oc3cc(C#Cc4ccncc4)ccc3S(=O)(=O)N([C@H](C)CO)C[C@@H]2C)cc1", "outcome": "inactive"},
      {"smiles": "Cc1cc(NC(=O)CCCS(=O)(=O)c2nc(-c3cccs3)cc(C(F)(F)F)n2)no1", "outcome": "inactive"},
      {"smiles": "COc1ccccc1C#Cc1ccc2c(c1)O[C@H](CN(C)Cc1cccnc1)[C@H](C)CN([C@@H](C)CO)S2(=O)=O", "outcome": "inactive"},
      {"smiles": "C[C@@H]1CCCCO[C@H](CN(C)Cc2ccc(C(F)(F)F)cc2)[C@H](C)CN([C@@H](C)CO)C(=O)c2cc(NS(=O)(=O)c3ccc(F)cc3)ccc2O1", "outcome": "inactive"},
      {"smiles": "CC(=O)Nc1ccc(S(=O)(=O)c2ccnc3cc(Cl)ccc23)cc1", "outcome": "inactive"}
    ]},
    {"assay": "IGROV1 cell killing – plate reader, dry powder samples, PAX8 inhibitor project, dose response (AID 743043);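 also: more negative means fewer viable cells or more cytotoxicity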", "conditions": "IGROV1 ovarian cancer cell cytotoxicity; series mostly up to 35 µM", "values": [
      {"smiles": "C[C@@H]1CCCCO[C@H](CN(C)C(=O)Cc2ccccc2)[C@@H](C)CN([C@@H](C)CO)C(=O)c2cc(NC(=O)Nc3ccc(C(F)(F)F)cc3)ccc2O1", "outcome": "inactive"},
      {"smiles": "Cc1ccc(S(=O)(=O)Nc2ccc3c(c2)C(=O)N([C@@H](C)CO)C[C@@H](C)[C@H](CN(C)Cc2ccc(C(F)(F)F)cc2)OCCCC[C@H](C)O3)cc1", "outcome": "inactive"},
      {"smiles": "COc1ccc(CN(C)C[C@H]2OCCCC[C@@H](C)Oc3ccc(NC(=O)Nc4ccc(F)cc4)cc3C(=O)N([C@@H](C)CO)C[C@@H]2C)cc1", "outcome": "inactive"},
      {"smiles": "C[C@@H]1CN([C@H](C)CO)C(=O)c2cc(NC(=O)Nc3ccc(C(F)(F)F)cc3)ccc2O[C@@H](C)CCCCO[C@@H]1CN(C)C(=O)c1ccccc1", "outcome": "inactive"},
      {"smiles": "COc1ccc(S(=O)(=O)Nc2ccc3c(c2)C(=O)N([C@H](C)CO)C[C@H](C)[C@H](CN(C)Cc2ccc(C(F)(F)F)cc2)OCCCC[C@H](C)O3)cc1", "outcome": "inactive"},
      {"smiles": "Cc1ccc(-c2csc(NC3OC(=O)c4ccccc43)n2)cc1", "note": "(stereo not drawn)", "outcome": "inactive"},
      {"smiles": "CN1c2ccc(-c3ccccc3)cc2[C@H]2[C@H](CCN2C(=O)NC2CCCCC2)[C@@H]1CO", "outcome": "inactive"},
      {"smiles": "COc1ccc(S(=O)(=O)N(C)C[C@H]2OCCCC[C@H](C)Oc3ccc(NS(=O)(=O)c4ccc(F)cc4)cc3C(=O)N([C@@H](C)CO)C[C@@H]2C)cc1", "outcome": "inactive"},
      {"smiles": "CO[C@@H]1CN(C)C(=O)c2cc(NC(=O)c3ccc(-c4ccccc4)cc3)ccc2OC[C@H](C)NC[C@H]1C", "outcome": "inactive"},
      {"smiles": "Cc1noc(C)c1S(=O)(=O)Nc1ccc2c(c1)C(=O)N([C@H](C)CO)C[C@H](C)[C@@H](CN(C)C(=O)Nc1ccc(C(F)(F)F)cc1)OCCCC[C@H](C)O2", "outcome": "inactive"},
      {"smiles": "Cc1ccc(S(=O)(=O)N(C)C[C@@H]2Oc3cc(C#Cc4ccncc4)ccc3S(=O)(=O)N([C@H](C)CO)C[C@H]2C)cc1", "outcome": "inactive"},
      {"smiles": "O=C1/C(=C/c2ccccc2F)SC(=S)N1CC(=O)N1CCCCC1c1cccnc1", "note": "(stereo not drawn)", "outcome": "inactive"},
      {"smiles": "Cc1ccccc1S(=O)(=O)N1CC[C@@H]2[C@H](CO)Nc3ccc(-c4cccc(F)c4)cc3[C@@H]21", "outcome": "inactive"},
      {"smiles": "C[C@H](CO)N1C[C@H](C)[C@@H](CN(C)C(=O)C2CCCCC2)OCCCC[C@H](C)Oc2ccc(NS(=O)(=O)c3ccc(Cl)cc3)cc2C1=O", "outcome": "inactive"},
      {"smiles": "Cc1ccc(S(=O)(=O)Nc2ccc3c(c2)CC(=O)N([C@@H](C)CO)C[C@H](C)[C@@H](CN(C)C(=O)Nc2ccc(C(F)(F)F)cc2)O3)cc1", "outcome": "inactive"},
      {"smiles": "C[C@H](CO)N1C[C@H](C)[C@@H](CN(C)Cc2ccc(Cl)c(Cl)c2)Oc2ccc(NS(=O)(=O)c3ccccc3)cc2CC1=O", "outcome": "inactive"},
      {"smiles": "Cc1ccc(S(=O)(=O)Nc2ccc3c(c2)nc(CCN2CCCC2)n3C)cc1", "outcome": "inactive"},
      {"smiles": "Cc1ccc(S(=O)(=O)N(C)C[C@@H]2Oc3cc(C#Cc4ccncc4)ccc3S(=O)(=O)N([C@H](C)CO)C[C@@H]2C)cc1", "outcome": "inactive"},
      {"smiles": "CC(C)CC#Cc1ccc2c(c1)O[C@H](CN(C)Cc1ccc(C(=O)O)cc1)[C@@H](C)CN([C@H](C)CO)S2(=O)=O", "outcome": "inactive"},
      {"smiles": "COc1ccccc1C#Cc1ccc2c(c1)O[C@H](CN(C)Cc1cccnc1)[C@H](C)CN([C@@H](C)CO)S2(=O)=O", "outcome": "inactive"}
    ]}
  ]
}
